Reference: PubChem BioAssay (NCATS)
Calls of active or inactive are those of the source. No rule for the calls is given here.

Each compound was assayed on HIV-1 nucleocapsid protein NCp7 (binding to TG oligonucleotide) (assay: HIV Nucleocapsid (AID 346;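 also: potency is for inhibitors that block NC binding and lower polarization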)). Details: HIV-1 NC / fluorescein-TGTGTGTG probe, fluorescence polarization.
Procedure, shortened: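 Fluorescence polarization readout: labelled TG4xF oligo (10 nM) with 100 nM nucleocapsid protein, high-salt (250mM NaCl) Hepes pH 7.5 buffer containing zinc and fresh reducing agents. Compounds added by pin tool; incubation 1 hr, room temperature.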
Potency is read from the fitted curve at half-maximal effect.

Structure (SMILES) | Potency
COc1ccc2[nH]cc(CCNc3cc(-c4c(C)noc4C)ncn3)c2c1 | > 20 µM (inactive)
CN(C)C(=O)c1ccc(-c2nccc(NCc3ccccc3)n2)cc1 | > 20 µM (inactive)
COc1cccc(Cn2c(=O)cnc3cnc(OC)nc32)c1 | > 20 µM (inactive)
CC(C)NC(=O)N1CC[C@@]2(CCCN(C(=O)c3cccc(F)c3)C2)C1 | > 20 µM (inactive)
COCC(=O)N1CCC2(CC1)CN(C(=O)Nc1cccc(F)c1)C2 | > 20 µM (inactive)
O=C(c1cc(C(F)(F)F)cc(C(F)(F)F)c1)N1CCC2(CC1)CCN(c1ncccn1)CC2 | > 20 µM (inactive)
O=c1c(-c2ccc(F)cc2)nc2cnc(N3CCOCC3)nc2n1CCc1ccccc1 | > 20 µM (inactive)
COc1cccc(-c2ccc3ncnc(N4CCNCC4)c3c2)c1 | > 20 µM (inactive)
CC(=O)NCCNc1nc(-c2cccc(C#N)c2)nc2ccccc12 | > 20 µM (inactive)
COc1ccc(Oc2ncc3nc(-c4ccc(Cl)cc4)c(=O)n(C[C@H]4CCCO4)c3n2)cc1 | > 20 µM (inactive)
CC(C)NC(=O)N1CC[C@@]2(CCCN(C(=O)c3csnn3)C2)C1 | > 20 µM (inactive)
COc1ccc(Oc2ncc3nc(-c4ccc(F)cc4)c(=O)n(C)c3n2)cc1 | > 20 µM (inactive)
O=c1c(-c2cccc(F)c2)nc2cncnc2n1Cc1ccc(F)cc1 | > 20 µM (inactive)
CN(C)C(=O)c1ccc(-c2nccc(N(C)Cc3ccco3)n2)cc1 | > 20 µM (inactive)
CN1CCN(c2ncc3nc(-c4ccccc4)c(=O)n(C4CC4)c3n2)CC1 | > 20 µM (inactive)
COc1ncc2nc(-c3ccc(F)cc3)c(=O)n(-c3ccccc3)c2n1 | > 20 µM (inactive)
COc1ccccc1-c1cncnc1-n1ccnc1 | > 20 µM (inactive)
O=C(c1cc(C(F)(F)F)cc(C(F)(F)F)c1)N1CCC2(CC1)CN(c1ccncc1)C2 | > 20 µM (inactive)
COc1cccc(Nc2ncc3ncc(=O)n(CCc4ccccc4)c3n2)c1 | > 4 µM (inactive)
CN1CCC2(CC1)CCN(S(=O)(=O)c1ccccc1)CC2 | > 20 µM (inactive)

Structure (SMILES) | Potency
Cc1nc2cncnc2n(-c2ccccc2)c1=O | > 20 µM (inactive)
Cn1cccc1C(=O)N1CCC2(CC1)CCN(c1ccc(-c3ccccc3)cc1)CC2 | > 20 µM (inactive)
Cc1cnc(CNc2ncnc3ccc(-c4ccccc4C)cc23)cn1 | > 20 µM (inactive)
Cc1nc2cnc(N(C)C)nc2n(-c2ccccc2)c1=O | > 4 µM (inactive)
N#Cc1cccc(NC(=O)N2CCCC3(CCN(C(=O)c4ccncc4)CC3)C2)c1 | > 20 µM (inactive)
COCCn1c(=O)c(-c2cccs2)nc2cncnc21 | > 20 µM (inactive)
Cc1cnc(CNc2nc(-c3ccc4c(c3)OCO4)nc3ccccc23)cn1 | > 20 µM (inactive)
CCNc1ncc2nc(-c3ccccc3)c(=O)n(CCOC)c2n1 | > 20 µM (inactive)
COc1ncc2nc(C)c(=O)n(C[C@H]3CCCO3)c2n1 | > 20 µM (inactive)
CN(C)c1ccc(-c2cncnc2-n2ccnc2)cc1 | > 20 µM (inactive)
COc1ncc2nc(C)c(=O)n(Cc3cccs3)c2n1 | > 20 µM (inactive)
COc1cccc(-c2cncnc2NCc2cccc(C)c2)c1 | > 20 µM (inactive)
O=C(c1csnn1)N1CCC[C@@]2(CCN(Cc3cc(C(F)(F)F)cc(C(F)(F)F)c3)C2)C1 | > 20 µM (inactive)
CC(C)CN1CCCC2(CCN(S(=O)(=O)c3ccccc3)CC2)C1 | > 20 µM (inactive)
O=c1c(-c2ccc(F)cc2)nc2cnc(N3CCOCC3)nc2n1Cc1ccc(F)cc1 | > 20 µM (inactive)
O=C(c1csnn1)N1CCC[C@@]2(CCN(c3ccncc3)C2)C1 | > 20 µM (inactive)
Cn1cccc1C(=O)N1CCC2(CCCN(C(=O)Nc3cccc(F)c3)C2)CC1 | > 20 µM (inactive)
COCC(=O)N1CCC2(CC1)CCN(C(=O)Nc1cccc(C#N)c1)CC2 | > 20 µM (inactive)
CN1CC[C@@]2(CCCN(C(=O)c3cccn3C)C2)C1 | > 20 µM (inactive)
COCCn1c(=O)cnc2cnc(Oc3cccc(Cl)c3)nc21 | > 20 µM (inactive)
